# Values joined by “and” are separate entries in the source; they are usually repeats but may differ in a detail not shown here. Identical values can stand only once. Inconclusive results are not listed. Where a call stands in place of a potency, no number is given. Active and inactive are the calls of the source. Unless noted, the call rests on the fitted dose curve; in most records, active means well fitted curve in the direction sought with a large enough effect in the repeat runs; inconclusive means weak or mixed curves; inactive means no such curve, though single readings can be large; an effect the other way counts as inactive or inconclusive.
# Tests used:
# [1] = qHTS assay for small molecule agonists of the p53 signaling pathway - cell viability (AID 651633; calls by dose curve; further: nearly all actives have a fitted effect of over 30% in size; further: potency means the concentration at half of the fitted maximal effect)
# Procedure, shortened: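 Viability counter-read: CellTiter-Glo luminescence (30 min, room temperature) in the same p53RE-bla plates. These plates had been exposed to compounds for 16 h at 37 C.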
# [2] = qHTS assay for small molecules that induce genotoxicity in human embryonic kidney cells expressing luciferase-tagged ATAD5 - cell viability (AID 651634; calls by dose curve; further: nearly all actives have a fitted effect of over 25% in size; further: potency means the concentration at half of the fitted maximal effect)
# Procedure, shortened: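 Cytotoxicity counterscreen in HEK293T cells bearing an ATAD5-luciferase reporter: live-cell protease activity measured by CellTiter-Fluor fluorescence after 15.5 hr compound exposure.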
# [3] = qHTS assay for small molecule disruptors of the mitochondrial membrane potential - cell viability (AID 720634; calls by dose curve; further: nearly all actives have a fitted effect of over 20% in size; further: potency means the concentration at half of the fitted maximal effect)
# Procedure, shortened: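 After overnight attachment at 37 C, HepG2 cells received compound or DMSO vehicle for 1 hr. Viability is then taken from ATP-driven luminescence following a 30 min room-temperature CellTiter-Glo step.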
# [4] = qHTS assay for small molecule disruptors of the mitochondrial membrane potential (AID 720635); further: potency means the concentration at half of the fitted maximal effect
# Procedure, shortened: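 Mitochondrial membrane potential tracked with Mito-MPS dye, red aggregates (ex 540/em 590 nm) against green monomers (ex 490/em 535 nm). Compound treatment 1 hr at 37C, dye 30 min in HepG2.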
# [5] = qHTS assay to test for compound auto fluorescence at 590 nm (red) in HepG2 cells (AID 720674)
# Procedure, shortened: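 1 hr compound incubation on HepG2 cells, 37 C, 5% CO2; plate read ex 540 nm / em 590 nm; intensities reported as Rose Bengal sodium equivalents.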
# [6] = qHTS assay to test for compound auto fluorescence at 535 nm (green) in HepG2 cells (AID 720675)
# [7] = qHTS assay to test for compound auto fluorescence at 460 nm (blue) in HEK293 cells (AID 720678)
# Procedure, shortened: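 Blue read-out at excitation 405 nm and emission 460 nm follows overnight compound exposure of HEK293 cells at 37C in 5% CO2. Activity is given as auto fluorescence equivalency to triamterene.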
# [8] = qHTS assay to test for compound auto fluorescence at 590 nm (red) in HEK293 cells (AID 720679)
# Procedure, shortened: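 Red channel, Ex/Em 540/590nm; signal expressed as equivalency to Rose Bengal sodium. HEK293, 2,000 cells/well, 10% dialyzed FBS; 23 nL compound pinned after 4-5 hr attachment; overnight 37C/5% CO2 before reading.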
# [9] = qHTS assay for small molecules that induce genotoxicity in human embryonic kidney cells expressing luciferase-tagged ATAD5 (AID 651632); further: nearly all actives have a fitted effect of over 15% in size
# Procedure, shortened: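 Increased luciferase signal from ATAD5-tagged reporter cells indicates DNA-damage-driven ATAD5 induction. HEK293T cells are treated for 16 hr at 37C before detection with Amplite.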
# [10] = qHTS assay for small molecule agonists of the p53 signaling pathway (AID 651631; calls by dose curve; further: nearly all actives have a fitted effect of over 15% in size)
# Procedure, shortened: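 Stably transfected HCT-116 cells (beta-lactamase behind p53 response elements) get compounds after a 5 h settling period; 16 h later at 37 °C, FRET substrate is loaded and fluorescence read after 2 h.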
Compound,Potency [1],Potency [2],Potency [3],Potency [4],outcome [5],outcome [6],Potency [7],outcome [8],Potency [9],Potency [10]
CCOC(=O)C1OC1c1ccccc1 (centres undefined),inactive,inactive,inactive,inactive,inactive,inactive,inactive,inactive,,
NCCNCCNCCNCCN,inactive,inactive,,inactive,inactive,,inactive,inactive,inactive,
Oc1ccc2ccccc2c1N=Nc1ccccc1,inactive,30.6 µM (active) and 48.6 µM (active),27.3 µM (active),3.06 µM (active) and 6.11 µM (active),inactive,inactive,inactive,inactive,inactive,
CN(C)c1cccc(O)c1,inactive,inactive,inactive,10.9 µM (active),inactive,,inactive,inactive,inactive,
Nc1c(S(=O)(=O)O)cc(Br)c2c1C(=O)c1ccccc1C2=O,inactive,30.6 µM (active),inactive,,inactive,inactive,inactive,inactive,inactive,
OCC#CCO,inactive,inactive,inactive,inactive,inactive,,inactive,inactive,,inactive
CCCCOCCOCCOC(=O)CCCCC(=O)OCCOCCOCCCC,inactive,inactive,inactive,inactive,inactive,,inactive,inactive,inactive,
ClC1=C(Cl)C(Cl)(Cl)C(Cl)=C1Cl,13.8 µM (active),6.9 µM (active) and 15.4 µM (active),,61.1 µM (active),inactive,inactive,inactive,inactive,inactive,
NC(=O)NNc1ccccc1,inactive,inactive,,inactive,inactive,,inactive,inactive,,inactive
CN(CCOc1ccc(CC2SC(=O)NC2=O)cc1)c1ccccn1 (centres undefined),inactive,inactive,inactive,48.3 µM (active),inactive,,inactive,inactive,inactive,
OC1CCCC1,inactive,inactive,inactive,inactive,inactive,inactive,inactive,inactive,inactive,
CC(C)(N=C=O)c1cccc(C(C)(C)N=C=O)c1,inactive,inactive,,,inactive,,inactive,inactive,inactive,
CC1=CC[C@H]2C[C@@H]1C2(C)C,inactive,inactive,,,inactive,,inactive,inactive,inactive,
Cc1cc(O)cc(C)c1Cl,inactive,inactive,inactive,21.1 µM (active) and 21.7 µM (active),inactive,inactive,inactive,inactive,inactive,

# From PubChem BioAssay (Tox21)
